Some of the results follow. A number with no mark means an inactive call. Activity calls are given as the source filed them. Cut-off read from the data, not from the text of the source: active = IC50 below about 10 µM; inactive = the rest.
Experiment: dye displacement from CAG DNA duplex – biochemical, fluorescence, TO-PRO-1 dye, counter-screen for rCAG RNA repeat binder project, dose response (AID 686960)
Conditions: DNA CAG/GTC duplex TO-PRO-1 dye displacement fluorescence

Structure (SMILES)	IC50
Cc1ccc(C(C)C)c(OCCSc2nc3ccccc3n2CC(=O)O)c1	> 29.9 µM
Cc1noc(NS(=O)(=O)c2ccc(NC(=O)c3oc4ccc(F)cc4c3C)cc2)c1C	16.5 µM
COc1ccc(C(=O)Nc2cccc(/C=C(/CCC(=O)O)c3nc4ccccc4s3)c2)cc1	14.2 µM
CC(C)(C)C1C/C(=C/c2ccco2)C(=O)/C(=C/c2ccco2)C1 (stereo unspecified)	> 29.9 µM
CC(C)c1ccc(CC(=O)N2CCC2(C)C(=O)NS(=O)(=O)c2ccc(C(C)(C)C)cc2)cc1 (stereo unspecified)	> 29.9 µM
O=C(O)c1ccc(NN=CC2=C(N3CCOCC3)/C(=C/c3ccccc3)CC2)cc1	11 µM
Cc1ccc(S(=O)(=O)N2[C@@H](c3ccc(Br)cc3)C(C(=O)O)=C[C@H]2CC2CCCC2)cc1	11.6 µM
CC1(C(=O)NS(=O)(=O)c2ccc3ccccc3c2)CCN1C(=O)C1(c2ccc(Cl)cc2)CCC1 (stereo unspecified)	21.2 µM
CO/N=C(\C(=O)N[C@@H]1C(=O)N2C(C(=O)O)=C(COC(C)=O)CS[C@H]12)c1csc(N)n1 (stereo in doubt)	9.89 µM (active)
O=C(Cc1ccccc1)Nc1ccc(C(=O)Nc2ccccc2C(=O)O)cc1	> 29.9 µM
COc1ccc(Cc2nnc(SCC(=O)Nc3ccc(C)c(Cl)c3)[nH]c2=O)cc1	24.2 µM

From PubChem BioAssay AID686960 (The Scripps Research Institute Molecular Screening Center, 2013)
